Results: PubChem BioAssay AID1439 (NMMLSC, 2008)
Among all 220,000 compounds or so, about 770 (0.35%) were called active. Not shown: some 15% with an inconclusive outcome. Shown is part of a subset that was picked to be rich in actives. Values without a mark were called inactive. Cut-off read from the data, not from the text of the source: active = binding response below about 49% or above about 150%; inconclusive = no clear call, values can overlap the other calls; inactive = in between. Residues, ends and D or L forms follow the SMILES beside them. *: point of attachment. OPac = O=C(CO*)c1ccccc1; Bz = O=C(c1ccccc1)*

Molecular target: Guanine nucleotide-binding protein G(o) subunit alpha (Homo sapiens) (UniProt P09471)
Sequence (P09471 whole entry, looked up): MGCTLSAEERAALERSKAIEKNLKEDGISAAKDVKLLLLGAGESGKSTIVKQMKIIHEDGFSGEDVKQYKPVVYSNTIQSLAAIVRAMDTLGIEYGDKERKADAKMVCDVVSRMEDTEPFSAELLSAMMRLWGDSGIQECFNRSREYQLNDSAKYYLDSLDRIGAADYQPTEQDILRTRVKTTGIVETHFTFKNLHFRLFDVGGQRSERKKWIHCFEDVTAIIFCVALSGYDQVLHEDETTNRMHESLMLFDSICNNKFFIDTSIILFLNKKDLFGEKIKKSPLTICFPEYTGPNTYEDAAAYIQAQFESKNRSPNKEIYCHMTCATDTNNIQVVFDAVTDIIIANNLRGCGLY
Assay: RGS7-Galphao binding modulators, primary screen, biochemical, multiplexed bead flow cytometry (AID 1439);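 note: fluorescent Galphao held in activated GDP-AlF4 state binding bead-coupled RGS7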
Conditions: at 10 µM, actives lie on both sides

Row | SMILES | binding response (% of control)
1 | COc1ccccc1NC(=O)C[n+]1ccccc1 | 99.2%
2 | O=C(Nc1cccc(F)c1)c1coc(=O)c(Br)c1 | 45.3% [inhibitor] (active)
3 | CC(C)OCCCNC(=S)N1CCC(C(=O)c2ccc3c(c2)OCCO3)CC1 | 105%
4 | O=C(Nc1ccn(Cc2ccc(F)cc2)n1)c1ccncc1 | 100%
5 | CN1CCN(Cc2c(O)ccc3c2oc(=O)c2ccccc23)CC1 | 99.2%
6 | CN(C)c1ccc2c(=O)[nH][nH]c(=O)c2c1 | 104%
7 | CC(=O)Nc1ccc(NC(=O)COc2ccccc2C(=O)Nc2cccc(Cl)c2Cl)cc1 | 94.1%
8 | Cc1cccc(N2CCN(Cc3c(C)n(C)n(-c4ccccc4)c3=O)CC2)c1C | 103%
9 | CCOc1ccccc1NC(=O)c1cc(S(=O)(=O)N2CCC3(CC2)OCCO3)ccc1F | 15.2% [inhibitor] (active)
10 | O=C(C1CCN(C2CCN(Cc3ccc4cc(F)ccc4n3)CC2)CC1)N1CCCC1 | 106%
11 | CC(C)N1CCC(N2CCN(Cc3cccnc3)CC2CCO)CC1 (stereo unspecified) | 100%
12 | Cc1ccc(N(CC(O)CN2CCCC2)S(=O)(=O)c2ccccc2)cc1 (stereo unspecified) | 99.4%
13 | O=C(CN1CCCCCC1)N1c2ccccc2Sc2ccc(C(F)(F)F)cc21 | 89.4%
14 | CCOc1ccccc1NC(=O)CCN1CCN(S(=O)(=O)c2ccc(OC)cc2)CC1 | 100%
15 | O=C(NC1CC1)c1ccc2c(c1)NC(=O)c1ccccc1S2 | 191% (active)
16 | Cc1cc(C)nc(/N=C2\NC(=O)CC(C(=O)O)N2c2ccc(Cl)cc2Cl)n1 (stereo unspecified) | 170% (active)
17 | CCN1CCN(Cc2c(O)ccc3c(=O)c(-c4ccc(OC)c(OC)c4)c(C(F)(F)F)oc23)CC1 | 97.2%
18 | Cn1c(SCC(=O)N2CCCc3ccccc32)nc2ccccc2c1=O | 96.4%
19 | O=C(O)CCCCCNc1ncnc2ccc(Br)cc12 | 91.8%
20 | COCC(C)n1c(C)cc(C(=O)COc2ccc(C)nc2[N+](=O)[O-])c1C (stereo unspecified) | 100%
21 | O=C(CNC(=O)c1ccccc1)NCC(=O)OCC(=O)c1ccccc1 (Bz-Gly-Gly-OPac) | 113%
22 | O=C(COC(=O)CCc1ccc(S(=O)(=O)N2CCOCC2)cc1)Nc1cccc(Cl)c1 | 99.8%
23 | Cc1cc2c(c(=O)n1Cc1ccco1)C(c1ccccc1)C(C#N)=C(N)O2 (stereo unspecified) | 101%
24 | CC(C)(C)CN1CCNC(=O)C1CC(=O)NC1Cc2ccccc2C1 (stereo unspecified) | 85.9%

Row | SMILES | binding response (% of control)
25 | O=C(O)c1ccccc1-c1ccccc1C(=O)NCc1cccnc1 | 104%
26 | O=S(=O)(c1ccc(-c2ccccc2)cc1)N1CCCC1 | 106%
27 | Cc1cc2nc(C)n(CCCNC(=O)Nc3ccccc3)c2cc1C | 180% (active)
28 | COc1ccc(CCC(=O)OCC(=O)Nc2ccc(C)c(S(=O)(=O)N(C)C)c2)cc1 | 45.2% [inhibitor] (active)
29 | O=C(OCC1O[C@@H](OC(=O)c2cc(O)c(O)c(O)c2)[C@@H](OC(=O)c2cc(O)c(O)c(O)c2)[C@@H](OC(=O)c2cc(O)c(O)c(O)c2)[C@@H]1OC(=O)c1cc(O)c(O)c(O)c1)c1cc(O)c(O)c(O)c1 (stereo partly specified) | 20.5% [inhibitor] (active)
30 | NC(=O)CSc1c[nH]c2ccccc12 | 25.2% [inhibitor] (active)
31 | Cc1c(-c2cccc(Cl)c2)nc2ccccc2c1C(=O)OCC(=O)N(C)C1CCS(=O)(=O)C1 (stereo unspecified) | 97%
32 | CC1CC(C)CN(CCC(=O)Nc2ccc3c(c2)CCC3)C1 (stereo unspecified) | 104%
33 | COc1ccc(/C(O)=C2\C(=O)C(=O)N(Cc3ccco3)C2c2ccc(OC)cc2OC)cc1 (stereo unspecified) | 98.7%
34 | CN(CCc1ccccn1)C(=O)CCC1CCCN(Cc2ccccc2OC(F)F)C1 (stereo unspecified) | 102%
35 | NC(=O)c1ccc(CN2CCC(Cc3ccccc3)CC2)cc1 | 99.1%
36 | CCCn1c(SCC(=O)N2CCc3ccccc32)nnc1-c1ccncc1 | 96%
37 | CN(CC(=O)NC1CCCCC1)S(=O)(=O)c1cccc2cccnc12 | 241% (active)
38 | c1ccc2c(NC3C4CC5CC(C4)CC3C5)nc(N3CCOCC3)nc2c1 (stereo unspecified) | 100%
39 | CCOc1cc(NC(=O)c2ccccn2)c(OCC)cc1NC(=O)c1ccc(OC)cc1 | 107%
40 | CN1CCN(CCCCOc2ccccc2-c2ccccc2)CC1 | 102%
41 | Cc1ccccc1NC(=O)Cn1c(=O)n(CC2CCCO2)c(=O)c2ccccc21 (stereo unspecified) | 106%
42 | O=C(Nc1ccccc1Cl)c1ccccc1S(=O)(=O)c1ccccc1[N+](=O)[O-] | 90.2%
43 | CCOC(=O)c1oc2c(CN3CCN(C)CC3)c(O)ccc2c(=O)c1-c1ccc(Br)cc1 | 318% (active)
44 | COc1ccc(C(=O)COC(=O)c2ccc3ccccc3n2)cc1 | 39% [inhibitor] (active)
45 | CC(=O)NC1C(OCc2ccccc2)OC(COC(C)=O)C(OC(C)=O)C1OC(C)=O (stereo unspecified) | 99.5%
46 | CCOc1ccc(CN2CCN(Cc3ccc(C)o3)CC2CCO)cc1 (stereo unspecified) | 98.7%
47 | O=C(Nc1ccccc1)c1cccnc1Nc1ccccc1 | 99.9%
48 | CC(=O)N1CCc2cc(Br)cc(S(=O)(=O)CCC(=O)Nc3c(C)n(C)n(-c4ccccc4)c3=O)c21 | 98.9%

Row | SMILES | binding response (% of control)
49 | CCOC(=O)N1CCN(C(=O)COc2ccc(Cl)cc2C)CC1 | 102%
50 | Cc1ccc(-c2cc(C(F)(F)F)n3ncc(C(=O)N4CCCCC4c4cccnc4)c3n2)cc1 (stereo unspecified) | 100%
51 | CCOC(=O)C1C(c2ccc(Cl)cc2)NC(=S)NC1(O)C(F)(F)F (stereo unspecified) | 103%
52 | CC(OC(=O)c1ccc2ccccc2n1)C(=O)c1ccccc1 (stereo unspecified) | 104%
53 | Nn1c(SCC(=O)Nc2nccs2)nncc1=O | 102%
54 | COC(=O)Cn1cc(/C=C/[N+](=O)[O-])c2ccccc21 | 102%
55 | Cc1ccc(S(=O)(=O)CC(=O)Nc2c(C)n(C)n(-c3ccccc3)c2=O)cc1 | 95.9%
56 | CSc1ccc(C(=O)C2CCCN(C(=O)c3ccc(C)nc3)C2)cc1 (stereo unspecified) | 96%
57 | CN1C(=O)/C(=C/c2ccc(C(=O)NC3CCCC3)cc2)Oc2ccccc21 | 98.8%
58 | Cc1ccc(NC(=O)CN2CCCCC2)c2c1CC(C)(C)O2 | 103%
59 | COc1cccc(C2c3[nH]c4ccccc4c3CCN2Cc2cccc(C)n2)c1 (stereo unspecified) | 102%
60 | COCCCN1C(=O)C(=O)/C(=C(/O)c2ccc3c(c2)CC(C)O3)C1c1cccnc1 (stereo unspecified) | 93.5%
61 | Cc1ccc(S(=O)(=O)N(C)CC(=O)NC2CCCC2)cc1 | 98.3%
62 | O=C(CN1C(=O)NC2(CCCCCC2)C1=O)NC1CC1 | 123%
63 | O=C1NC2(CCCCCC2)C(=O)N1CCS(=O)(=O)Oc1ccccc1 | 97.1%
64 | CCOC(=O)CSc1nc2c(sc(=S)n2CCc2ccccc2)c(=O)n1Cc1ccco1 | 113%
65 | Cn1c(Cn2nnc3ccccc32)nnc1SCC(=O)c1ccccc1F | 103%
66 | CN(C)c1ccc(/C=N/NC(=O)C(O)c2ccc(Br)cc2)cc1 (stereo unspecified) | 101%
67 | COc1ccc2oc(=O)c(C(=O)N3CCCC3)cc2c1 | 101%
68 | CCCNC(=O)c1c(Cl)cnn1-c1ccc(C)cc1 | 96.6%
69 | O=C(OCC(=O)N1CCOCC1)c1ccc(N2CCOCC2)c([N+](=O)[O-])c1 | 102%
70 | COc1cc(C2/C(=C(\O)c3ccc4c(c3)CC(C)O4)C(=O)C(=O)N2Cc2ccco2)ccc1O (stereo unspecified) | 17.7% [inhibitor] (active)
71 | OCCC1CN(Cc2ccccc2-c2ccco2)CCN1Cc1ccsc1 (stereo unspecified) | 95.9%
72 | O=S(=O)(c1ccccc1)N(CC(O)CN1CCCCC1)c1ccccc1 (stereo unspecified) | 110%

Row | SMILES | binding response (% of control)
73 | S=C(Nc1cccc(Br)c1)N1CCn2cccc2C1c1cccnc1 (stereo unspecified) | 102%
74 | COc1ccc(C2=NOC(COC(=O)c3ccc4ccccc4n3)C2)cc1 (stereo unspecified) | 97%
75 | O=C(CSc1nnc(-c2c[nH]c3ccccc23)o1)c1ccccc1 | 95.2%
76 | COc1cc(OC)cc(C(=O)NCCSCc2ccco2)c1 | 98.2%
77 | CN1CCNC(=O)C1CC(=O)NCCC1=CCCCC1 (stereo unspecified) | 96.7%
78 | OCCC1CN(Cc2cccc(OC3CCCC3)c2)CCN1Cc1ccsc1 (stereo unspecified) | 102%
79 | COc1ccc(CC(=O)n2nc(-c3cccnc3)nc2N)cc1 | 97.3%
80 | CCC(=O)Nc1nc(OC)cc(OC)n1 | 99.2%
81 | O=[N+]([O-])c1ccc2c(c1)C(N1CCOCC1)/C(=C/C1(O)CCCCC1)O2 (stereo unspecified) | 100%
82 | Cc1cc(C)n2nc(C(=O)N(C)C(c3ccccc3)c3ccccc3)nc2n1 | 99%
83 | CCC(C)CN1CCC(CO)(Cc2ccccc2Cl)CC1 (stereo unspecified) | 103%
84 | CC1(C)CC(=O)C(CC(=O)N2CCC(Cc3ccccc3)CC2)C(=O)C1 | 106%
85 | CCOC(=O)c1[nH]cnc1C(=O)Nc1ccccc1C | 100%
86 | OCC1(CCc2ccccc2)CCN(Cc2ccc3nsnc3c2)CC1 | 96.7%
87 | CCOC(=O)C1Sc2[nH]c(=O)sc2C(c2ccc(Cl)cc2)C1C(=O)OCC (stereo unspecified) | -17.7% [inhibitor] (active)
88 | Cc1c(CN2CCC(C)CC2)c(=O)n(-c2ccccc2)n1C | 97%
89 | CN1CCN(C(CNS(=O)(=O)c2cccs2)c2cccnc2)CC1 (stereo unspecified) | -9.98% [inhibitor] (active)
90 | CC(C)C(O)C1CCN(Cc2nc(Cc3ccccc3Cl)no2)CC1 (stereo unspecified) | 101%
91 | COc1cc(/C=C/C(=O)N2c3ccccc3Sc3ccc(C(F)(F)F)cc32)cc(OC)c1OC | 104%
92 | C=CCn1c(=NC(=O)c2ccc(S(=O)(=O)N3CCCC3)cc2)sc2cc(NC(C)=O)ccc21 | 91.7%
93 | CCn1c(=N)n(CC(=O)c2cccc(OC)c2)c2ccccc21 | 96.8%
94 | CN(C)CCN=c1cc(-c2ccccc2)oc2ccc(Cl)cc12 | 155% (active)
95 | CCCC(=O)N=c1sc2cccc(F)c2n1C | 18% [inhibitor] (active)
96 | N/C(=N/O)c1cccn1Cc1ccccc1[N+](=O)[O-] | 99.3%
